Test results taken from PubChem BioAssay (NCATS).
Results filed as inconclusive are left out. Unmarked numbers belong to inactive results. Calls of active or inactive are those of the source. Calls come from the whole dose curve; as a rule, active = well fitted inhibition curve with a large enough effect; inconclusive = small, poorly fitted or top-dose-only effect; inactive = no such curve, though single readings can be large or run the other way.

Biological target: Retinaldehyde dehydrogenase 3 (Homo sapiens) (UniProt P47895)
Assay: qHTS for Inhibitors of the Aldehyde Dehydrogenase Family (ALDH1A3) Primary screen (AID 2061315);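 note: plate controls were DMSO vehicle for no effect and reference inhibitor for full effect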
Conditions: ALDH inhibition qHTS; series mostly up to 56 µM; activity change, negative = inhibition: at the top concentration

SMILES	activity change, negative = inhibition	Potency
C=CCc1cccc(CNc2ccc(S(=O)(=O)Nc3nccs3)cc2)c1O	7.7%	
Cc1cc2c(s1)c1cnn(Cc3ccc(C)c(F)c3F)c(=O)c1n2C	6.56%	
COc1ccc(CC(=O)Nc2nc(-c3ccc4c(c3)CCN4C(=O)c3ccccc3C)c(C)s2)cc1	-7.57%	
Cc1cnc(-c2ccccc2C(C)C)nc1NCc1ccc(-c2ccnc(C(F)(F)F)c2)cc1	1.71%	
Cc1cc(NS(=O)(=O)c2ccc(NC(=O)Cc3ccc(Cl)c(C(F)(F)F)c3)cc2)no1	21.6%	
O=P(c1ccccc1)(c1ccccc1)c1cnc2ccccn12	-9.03%	
C#CCCC(=O)Nc1sc2c(c1-c1nc3ccccc3s1)CCN(C(C)C)C2	4.73%	
Fc1ccc(CNc2nc(-c3ccccc3C(F)(F)F)nc3ccccc23)cc1	-5.77%	
CSc1ccccc1-c1ccc(Nc2nc(-c3ccncc3)nc3ccccc23)cc1F	4.64%	
CCOc1ccc(CCNC(=O)c2cc3sccc3n2Cc2ccccc2)c(F)c1OCC	-5.65%	
CC(=O)c1ccc(N2CCN(S(=O)(=O)c3ccc4c(c3)CCCN4C(C)=O)CC2)cc1	-10.1%	
Cc1cccc(CNc2ccnc(-c3ccc(F)cc3F)n2)c1	0.832%	
O=C(NC(c1ccco1)c1cc(Cl)c2cccnc2c1O)c1ccc(F)c(F)c1 (stereo not given)	-0.463%	
CC(=O)Nc1ccc(S(=O)(=O)Nc2nccs2)cc1		inactive
CC(=O)Nc1sc2c(c1-c1nc3ccccc3s1)CCN(C)C2	-22.3%	
COc1ccc(NC(=O)C(OC(=O)CNC(=O)c2ccccc2)c2ccccc2)cc1Cl (stereo not given)	-5.34%	
Cn1c2ccsc2c2ncn(Cc3ccccc3F)c(=O)c21	-5.51%	
O=C(Nc1ccc(Cl)c(Cl)c1)Nc1nnc(N2CCNCC2)s1	20.4%	
O=S(=O)(c1cccc(C(F)(F)F)c1)N1CCN(S(=O)(=O)c2ccc3c(c2)OCCO3)CC1	-4.69%	
COc1cc(OC)cc(C2=Nn3c(nnc3-c3ccccc3OC)SC2)c1	11.1%	

SMILES	activity change, negative = inhibition	Potency
Cc1cc(C)nc(NC(=S)N2CCN(c3cnccn3)CC2)c1		inactive
COc1cc(O)c(C(CC(=O)N2CCCC(c3ccccc3)C2)c2ccc3c(c2)OCO3)c(OC)c1 (stereo not given)	24.1% [at 114 µM]	
CC1(C)CCc2cc(S(=O)(=O)N3CCN(S(=O)(=O)c4c(F)cccc4F)CC3)ccc2O1		inactive
Cc1cc2c(s1)c1cnn(Cc3cc(F)c(Cl)cc3Cl)c(=O)c1n2C	10.7%	
Fc1cccc(CNc2ncnc3ccc(-c4ccc5c(c4)OCO5)cc23)c1	8.81%	
Cc1nnc(-c2cnn(C)c2)n1CCCn1ccnc1	-5.88%	
Cc1ccc(NS(=O)(=O)c2ccc3c(c2)CCC(=O)N3)cc1F	0.717%	
CNC(=O)c1ccc(-c2cnc3cnc(C(=O)N(C)c4ccc(Cl)cc4)cn23)cc1	6.15%	
Cc1nc(N2CCOCC2)c2nc(-c3ccccc3)n(CCCN3CCCCC3C)c2n1 (stereo not given)	-0.319%	
COc1cc(OC)cc(C2=Nn3c(nnc3-c3cccc(OC)c3)SC2)c1	-2.66%	
Cc1cnc(-c2ccccc2C(C)C)nc1NCc1ccc(-c2cccc(S(N)(=O)=O)c2)cc1	-1.95%	
N#Cc1cccc(-c2csc(N3CCC(C(N)=O)CC3)n2)c1	-0.316%	
CN(C)c1cnc2c(O)cccc2c1	-19.4%	
CCC(=O)NC(c1cccs1)c1cc(Cl)c2cccnc2c1O (stereo not given)		inactive
O=C1CCCC2=C1C(c1[nH]ncc1Cl)NC(=NCCc1cccnc1)N2 (stereo not given)	2.28%	
C[C@@H]1O[C@@H](O[C@H]2[C@H](OC(=O)[C@]34CCC(C)(C)C[C@H]3C3=CCC5[C@@]6(C)C[C@H](O)[C@H](O[C@@H]7O[C@H](CO)[C@@H](O[C@@H]8O[C@H](CO)[C@@H](O)[C@H](O)[C@H]8O)[C@H](O)[C@H]7O)[C@@](C)(CO)C6[C@H](O)C[C@@]5(C)[C@]3(C)C[C@H]4O)OC[C@H](O)[C@@H]2O)[C@H](O)[C@H](O)[C@H]1O[C@@H]1OC[C@@H](O)[C@H](O[C@@H]2OC[C@](O)(CO)[C@H]2O)[C@H]1O (stereo not given in full)	-12.4% [at 11.2 µM]	
Cc1cc(N2C(=O)c3ccccc3C2=O)no1	-7.65%	
Cc1ccc(NS(=O)(=O)c2cc3c(cc2F)NC(=O)CC3)cc1Cl		inactive
O=S(=O)(c1ccc2c(c1)OCCO2)N1CCN(S(=O)(=O)c2ccco2)CC1	7.53%	
COC(=O)c1cc(F)c(S(=O)(=O)N2CCN(S(=O)(=O)c3ccc4c(c3)OCCO4)CC2)cc1F	-2.32%	
